High-throughput results as filed in PubChem BioAssay.
Shown are actives, neighbours in structure and some others; about 1.5% of the full set was active somewhere.
NPR2 activator: GC-B (human) receptor activation | activation, % at 10 µM | P20594 | HEK293-GC-B cells, CNP EC30, cGMP TR-FRET; 0% at EC30 CNP, 100% saturating CNP | actives 0.11% (n = 370,000);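 active = activation at 10 µM reaching about 35% in either raw or pattern-adjusted values, limit read from the data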
Target sequence (P20594 whole entry, looked up): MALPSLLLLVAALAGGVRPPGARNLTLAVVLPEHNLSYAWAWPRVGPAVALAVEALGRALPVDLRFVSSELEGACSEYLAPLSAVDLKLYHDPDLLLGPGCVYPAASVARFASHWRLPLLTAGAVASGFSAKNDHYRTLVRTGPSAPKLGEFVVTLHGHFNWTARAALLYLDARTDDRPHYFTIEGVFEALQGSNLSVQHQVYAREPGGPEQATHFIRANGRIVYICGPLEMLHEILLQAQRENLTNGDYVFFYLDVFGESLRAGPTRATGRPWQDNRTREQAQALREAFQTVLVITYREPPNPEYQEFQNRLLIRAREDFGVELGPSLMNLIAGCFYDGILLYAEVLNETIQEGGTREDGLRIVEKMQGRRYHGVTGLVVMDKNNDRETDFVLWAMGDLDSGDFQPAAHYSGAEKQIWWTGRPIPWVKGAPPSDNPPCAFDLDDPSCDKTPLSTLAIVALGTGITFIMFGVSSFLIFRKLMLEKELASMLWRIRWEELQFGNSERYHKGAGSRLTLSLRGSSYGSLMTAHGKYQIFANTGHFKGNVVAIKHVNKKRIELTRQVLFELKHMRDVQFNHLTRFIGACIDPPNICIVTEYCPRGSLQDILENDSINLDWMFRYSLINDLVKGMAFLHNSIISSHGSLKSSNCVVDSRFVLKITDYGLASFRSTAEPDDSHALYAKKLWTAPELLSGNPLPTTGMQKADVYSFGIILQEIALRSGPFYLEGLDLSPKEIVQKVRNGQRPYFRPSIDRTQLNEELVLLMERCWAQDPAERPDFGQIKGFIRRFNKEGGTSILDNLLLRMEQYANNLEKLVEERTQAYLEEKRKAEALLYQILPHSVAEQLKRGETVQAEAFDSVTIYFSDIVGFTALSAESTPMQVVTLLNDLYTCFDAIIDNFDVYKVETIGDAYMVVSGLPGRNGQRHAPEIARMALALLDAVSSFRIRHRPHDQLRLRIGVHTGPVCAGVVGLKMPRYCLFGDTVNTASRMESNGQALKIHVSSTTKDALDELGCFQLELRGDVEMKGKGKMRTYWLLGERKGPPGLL
Neddyl block: blocks human cullin neddylation. P61081+Q13564. TR-FRET cullin neddylation, biochemical. inhibition, % at 25 µM. actives 0.58% (n = 360,000); in the data active = inhibition above about 36%
NadD inh: blocks S. aureus nicotinate mononucleotide adenylyltransferase | inhibition, % at 20 µM | AID 602399 | actives 0.78% (n = 360,000) | purified NadD enzyme, colorimetric absorbance read-out; in the data active = inhibition above about 26%
NPR1 activator: GC-A (human) enzyme activation; P16066; HEK293 GC-A cells, cGMP TR-FRET, EC30 ANP; 0% at EC30 ANP, 100% saturating ANP; activation, % at 10 µM; actives 0.14% (n = 370,000); AID 1671463; in the data active = activation above about 40%
NadD conf: confirmation of Staphylococcus aureus NadD inhibitors. shares compounds with NadD inh. purified S. aureus NadD, colorimetric enzyme assay. inhibition, % at 20 µM. actives 13% (n = 2,000); in the data active = inhibition mostly above about 42%, no sharp cut-off; inactive = mostly below about 42%
Each line names hits and unclear results; the compound was inactive in the other large screens (follow-up assays come after a bar, where shown); ! = not confirmed by another sample.

COc1ccccc1NC(=O)c1sc2ncn(CC(=O)Nc3ccccc3)c(=O)c2c1C	NadD inh 30 | NadD conf inactive
Cc1ccc(C(=O)N/N=C/c2cccc(OC(=O)/C=C/c3ccco3)c2)cn1	none
Cc1cccc(Nc2nnc(SC/C(O)=C(\C#N)c3nc4ccccc4[nH]3)s2)c1	NadD inh 32.0 | NadD conf inactive
COc1ccc(COc2cc(-c3cccc(OC)c3)nc3ccc(NC(=O)c4ccccc4)cc23)cc1	NPR2 activator 43.9, NadD inh 32.1, NPR1 activator 40.3 | NadD conf inactive
CCOC(=O)c1sc(NC(=O)c2cccc(S(=O)(=O)N3CCc4ccccc43)c2)c(C#N)c1C	NadD inh 35.9 | NadD conf inactive
COc1ccc(CC(N)c2csc(NC(=O)Nc3ccccc3-c3ccccc3)n2)cc1 (configuration not stated)	NadD inh 31 | NadD conf inactive
CC(C)(C)c1ccc(-c2cc(C(=O)NNC(=O)Nc3ccccc3)c3ccccc3n2)cc1	NadD inh 37 | NadD conf inactive
Cc1ccc(NC(=O)Cn2c(O)c(N=NC(=O)c3ccncc3)c3ccccc32)cc1	none (no result: NPR2 activator, NPR1 activator)
CCOC(=O)c1c(-c2ccc(C)o2)csc1NC(=O)CSc1nnc(C)s1	none
CC(C)c1ccc(NC(=O)OC2CCC23CCC(c2ccccc2)CC3)cc1 (configuration not stated)	none (no result: Neddyl block, NadD inh)
Cc1ccc(C(=O)NN2CC(O)=C(c3nc(-c4cccc([N+](=O)[O-])c4)cs3)C2=N)cc1	NadD inh 33 | NadD conf inactive
C/C=C/c1ccccc1OCCCN1CCC(C(O)(c2ccccc2)c2ccccc2)CC1	none (no result: Neddyl block, NadD inh)
COC(=O)c1sc(-c2ccc(Cl)cc2)cc1NC(=O)c1ccccc1C(=O)O	none
O=C(CCN1C(=O)/C(=C\c2ccccc2)SC1=S)Nc1ccc(C(=O)O)cc1	none
COc1ccccc1-n1c(=O)c(C#N)c(-c2ccc([N+](=O)[O-])cc2)c2cc(C(=O)c3cc(F)ccc3O)cnc21	none
Cc1ccc(C2C(C=Nc3c(C)n(C)n(-c4ccccc4)c3=O)=C(c3ccccc3)Oc3ccccc32)cc1 (configuration not stated)	NadD inh 38 | NadD conf inactive
COC(=O)CSC1=C(C#N)C(c2ccc(C)cc2)C2=C(CCCC2=O)N1 (configuration not stated)	none
C#CCn1c(=NC(=O)c2cc(-c3cccs3)nc3ccccc23)sc2cc(S(N)(=O)=O)ccc21	NadD inh 53.3 (not shown: Neddyl block) | NadD conf 54.8
COc1ccc(C(=O)Nc2cccc(/C=C(\CCC(=O)O)c3nc4ccccc4s3)c2)cc1	NadD inh 55 | NadD conf inactive
Cc1ccc(Cl)cc1N1CCN(C(=O)Cc2csc(Nc3nc(=S)[nH]c4ccccc34)n2)CC1	NadD inh 63.0 (not shown: Neddyl block) | NadD conf inactive
COC(=O)C1CN(Cc2ccc(F)cc2)CCS(=O)(=O)N1Cc1cn(Cc2ccccc2)nn1 (configuration not stated)	none (no result: Neddyl block, NadD inh)
Nc1nc2c(Br)ccc(Br)c2cc1C(=O)NCc1cccc2ccccc12	NadD inh 41 | NadD conf inactive
COc1ccc(N2CCN(C(=O)c3ccc(CSc4ccccc4)cc3)CC2)cc1	none
O=C1OC(c2ccc3ccccc3c2O)(c2ccc3ccccc3c2O)c2ccccc21	NadD inh 41 | NadD conf 82
CCC(=O)Nc1ccc(C(=O)Cn2ncc(Cl)c(Cl)c2=O)cc1	none
S=c1[nH]nc(Nc2cccc3ccccc23)s1	NadD inh 37.2 | NadD conf inactive
C[C@@H]1CCCN1c1cccc2c1S(=O)(=O)N1CC[C@@H](C1)O2	none (no result: Neddyl block, NadD inh)
NC(=O)c1ncn([C@@H]2O[C@H](C(=O)N[C@H](Cc3ccccc3)C(=O)N3CCN(CC(=O)Nc4ccccn4)CC3)[C@@H](O)[C@H]2O)n1	none (no result: Neddyl block, NadD inh)
CC1CCCCC1NC(=O)COC(=O)c1c2c(nc3ccccc13)/C(=C/c1ccco1)CC2 (configuration not stated)	NadD inh 85 | NadD conf inactive
Nc1sc(Cc2ccccc2)cc1C(=O)c1c(-c2ccccc2)[nH]c2ccccc12	NPR1 activator 60 (no result: NadD inh)
COC(=O)[C@H](CC(C)C)N1Cc2cc(OC)cc(OC)c2-c2ccccc2S1(=O)=O	NadD inh 36.6 (not shown: Neddyl block) | NadD conf 48.5
COc1ccccc1C(=O)Nc1ccc2c(c1)nc1n2CCN(C2CCCCC2)C1	NadD inh 35 | NadD conf inactive
COc1ccc(C2Nc3ccccc3C(=O)N2Cc2ccco2)cc1CN1C(=O)c2ccccc2C1=O (configuration not stated)	NadD inh 39! | NadD conf inactive
COc1c(Cl)cc(Cl)cc1/C=N/NC(=O)c1nnn(-c2nonc2N)c1CN1CCC(C)CC1	none
CCOc1ccc(/C=C2/SC(=S)N(CCC(=O)Nc3ccc(C(=O)O)cc3)C2=O)cc1	NadD inh 38
CCC(=O)N1CCN(c2nc3ccccc3s2)CC1	none
O=C(CCn1cnc(-c2ccccc2)c1-c1ccccc1)N/N=C/c1ccc(O)cc1	none
O=C1C=C(c2cccc3c2Oc2ccccc2S3)C[C@@H](c2ccc3c(c2)OCO3)C1	none (no result: Neddyl block, NadD inh)
CCCN1C(=O)c2n[nH]c(C)c2C1c1ccc2c(c1)OCO2 (configuration not stated)	none (no result: Neddyl block, NadD inh)
COc1ccc(C[N+]2=C(N)NC3=C4CCCCC4n4c(=O)n(-c5ccccc5)c(=O)n4C3C2)c(OC)c1 (configuration not stated)	none (no result: Neddyl block, NadD inh)
COC1=C[C@H](C(=O)NCc2ccc(Br)cc2)C(C)C(c2ccccc2)CC1=O (some centres not stated)	none (no result: Neddyl block, NadD inh)
COC(=O)/C=C1\SC(=NC(=O)c2ccc(OC)cc2)NC1=O	none
Cc1cccc(S(=O)(=O)Nc2nc3ccccc3nc2NCC2CCCO2)c1 (configuration not stated)	none
NCCCC[C@@H]1NC(=O)c2cc([N+](=O)[O-])cc(I)c2SC[C@@H](C(N)=O)NC(=O)[C@H](Cc2ccc(O)cc2)NC1=O	NadD inh 42.3 (no result: NPR2 activator, NPR1 activator) | NadD conf inactive
CCCCN1CC(COCc2ccccc2)Oc2cccc(Oc3ccc(F)cc3OC)c2S1(=O)=O (configuration not stated)	none (no result: Neddyl block, NadD inh)
Cc1ccc(-n2nc3c(c2NC(=O)c2cccs2)CSC3)cc1	NadD inh 56.3 | NadD conf 77.2
C=CCn1c(SCC(=O)NCC2CCCO2)nc2scc(-c3ccco3)c2c1=O (configuration not stated)	none
C=C(C)Cn1c(SCC(=O)N/N=C/c2c(O)ccc3ccccc23)nc2ccccc2c1=O	NadD inh 35
COc1ccccc1/C=C/C=c1\sc2nc(=O)c(Cc3ccccc3)nn2c1=O	NadD inh 37 | NadD conf inactive
N=c1c(S(=O)(=O)c2ccc(Br)cc2)cc2c(=O)n3ccccc3nc2n1Cc1ccccc1	NadD inh 32 | NadD conf inactive
C#CCN(C[C@H]1[C@H](OC(=O)NCc2ccccc2F)[C@H](OC(=O)NCc2ccccc2F)C[C@H]2C(=O)N(c3ccccc3)C(=O)[C@@H]12)S(=O)(=O)c1ccc(C)cc1	NadD inh 30 | NadD conf inactive
